Experiments:
Experiment in all cases: log2 ratio of Biotin-Ahx-Ub-VS probe labelling (fragment/DMSO); higher = less target engagement (more negative = stronger competition), active = hit call of the paper (q ≤ 0.05, log2 ratio ≤ -1)
Conditions in all cases: compound concentration: 200 uM; treatment time: 3 h
OTUD6B = biological target: T1, OTUD6B (UniProt Q8N6M0)
T1 sequence (whole entry): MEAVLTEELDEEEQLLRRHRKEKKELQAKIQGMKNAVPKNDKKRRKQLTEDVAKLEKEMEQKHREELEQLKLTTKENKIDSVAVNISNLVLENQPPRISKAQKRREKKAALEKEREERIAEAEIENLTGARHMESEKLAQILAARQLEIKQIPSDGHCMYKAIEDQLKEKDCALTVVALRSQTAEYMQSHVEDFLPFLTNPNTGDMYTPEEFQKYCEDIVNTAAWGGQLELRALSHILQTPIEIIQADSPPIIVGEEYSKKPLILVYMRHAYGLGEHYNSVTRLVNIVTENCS
Method in brief: (§1)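 Fragment (200 µM) or vehicle was incubated for 3 h with triplicate HEK293T lysate samples of 495 µg, which were then treated with Biotin-Ahx-Ub-VS at 0.5 µM final for 1 h. Labelled DUBs were enriched on NeutrAvidin, digested with LysC and trypsin, and analysed by diaPASEF LC-MS/MS. Values are average log2 fragment/vehicle ratios from an unpaired t-test on global-median-normalised Spectronaut label-free quantities, using proteins with ≥2 unique peptides.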

OTUD7B = biological target: T2, OTUD7B (UniProt Q6GQQ9)
T2 sequence (whole entry): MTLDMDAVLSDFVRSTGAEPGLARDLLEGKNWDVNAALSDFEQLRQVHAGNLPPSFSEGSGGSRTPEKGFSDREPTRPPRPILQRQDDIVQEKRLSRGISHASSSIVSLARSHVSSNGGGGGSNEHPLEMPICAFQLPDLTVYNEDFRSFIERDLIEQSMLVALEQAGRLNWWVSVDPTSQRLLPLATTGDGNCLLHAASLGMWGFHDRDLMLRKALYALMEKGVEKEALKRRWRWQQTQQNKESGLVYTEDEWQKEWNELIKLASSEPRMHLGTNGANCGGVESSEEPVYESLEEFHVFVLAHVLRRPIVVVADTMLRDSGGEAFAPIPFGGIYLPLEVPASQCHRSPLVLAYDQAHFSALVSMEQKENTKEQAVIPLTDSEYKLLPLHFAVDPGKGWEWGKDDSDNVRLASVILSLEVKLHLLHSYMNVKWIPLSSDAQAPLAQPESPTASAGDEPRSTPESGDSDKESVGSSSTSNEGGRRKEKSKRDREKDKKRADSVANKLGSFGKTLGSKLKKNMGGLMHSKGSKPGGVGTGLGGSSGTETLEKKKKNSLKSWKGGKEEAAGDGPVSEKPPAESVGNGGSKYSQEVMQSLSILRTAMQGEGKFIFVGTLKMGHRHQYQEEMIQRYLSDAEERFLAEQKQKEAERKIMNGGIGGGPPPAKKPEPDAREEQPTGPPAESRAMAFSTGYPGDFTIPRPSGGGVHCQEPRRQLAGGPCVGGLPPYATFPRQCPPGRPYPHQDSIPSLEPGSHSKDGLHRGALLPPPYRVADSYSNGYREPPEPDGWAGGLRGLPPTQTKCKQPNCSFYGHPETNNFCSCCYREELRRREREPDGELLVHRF
Method in brief: as §1

PRPF8 = PRPF8 (UniProt Q6P2Q9)
Method in brief: as §1

PSMD7 = biological target: T3, PSMD7 (UniProt P51665)
T3 sequence (whole entry): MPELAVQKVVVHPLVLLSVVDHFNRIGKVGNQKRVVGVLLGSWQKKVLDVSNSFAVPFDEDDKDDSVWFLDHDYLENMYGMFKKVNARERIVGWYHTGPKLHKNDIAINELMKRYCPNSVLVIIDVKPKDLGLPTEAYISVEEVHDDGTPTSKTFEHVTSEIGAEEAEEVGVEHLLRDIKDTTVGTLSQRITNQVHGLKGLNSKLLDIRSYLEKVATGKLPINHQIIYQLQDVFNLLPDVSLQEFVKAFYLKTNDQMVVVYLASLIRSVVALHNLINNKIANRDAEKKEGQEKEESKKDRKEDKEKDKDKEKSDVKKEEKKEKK
Method in brief: as §1

UCHL1 = UCHL1 (UniProt P09936)
UCHL1, sequence (P09936 whole entry, looked up): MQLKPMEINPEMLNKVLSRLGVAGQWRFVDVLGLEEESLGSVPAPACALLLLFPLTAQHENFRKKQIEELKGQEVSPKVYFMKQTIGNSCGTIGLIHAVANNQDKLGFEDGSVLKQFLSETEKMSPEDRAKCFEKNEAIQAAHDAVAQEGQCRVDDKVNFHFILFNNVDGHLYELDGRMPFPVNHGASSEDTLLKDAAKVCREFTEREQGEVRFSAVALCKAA
Method in brief: as §1

UCHL3 = biological target: T4, UCHL3 (UniProt P15374)
T4 sequence (whole entry): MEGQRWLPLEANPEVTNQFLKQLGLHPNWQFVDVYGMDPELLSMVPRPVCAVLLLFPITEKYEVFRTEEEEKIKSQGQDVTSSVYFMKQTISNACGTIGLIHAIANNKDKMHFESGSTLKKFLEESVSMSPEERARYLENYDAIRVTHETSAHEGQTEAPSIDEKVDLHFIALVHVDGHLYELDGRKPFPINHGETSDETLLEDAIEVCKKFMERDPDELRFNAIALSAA
Method in brief: as §1

UCHL5 = biological target: T5, UCHL5 (UniProt Q9Y5K5)
T5 sequence (whole entry): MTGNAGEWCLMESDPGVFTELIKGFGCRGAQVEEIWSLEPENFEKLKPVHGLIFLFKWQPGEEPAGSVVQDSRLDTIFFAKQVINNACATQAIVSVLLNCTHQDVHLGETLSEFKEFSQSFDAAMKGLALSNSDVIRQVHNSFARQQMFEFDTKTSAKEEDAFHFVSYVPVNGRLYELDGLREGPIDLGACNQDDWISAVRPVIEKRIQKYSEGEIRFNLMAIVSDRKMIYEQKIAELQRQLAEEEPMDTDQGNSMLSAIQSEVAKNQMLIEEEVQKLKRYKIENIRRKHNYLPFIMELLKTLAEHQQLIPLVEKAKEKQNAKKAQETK
Method in brief: as §1

USP10 = USP10 (UniProt Q14694)
USP10, sequence (Q14694 whole entry): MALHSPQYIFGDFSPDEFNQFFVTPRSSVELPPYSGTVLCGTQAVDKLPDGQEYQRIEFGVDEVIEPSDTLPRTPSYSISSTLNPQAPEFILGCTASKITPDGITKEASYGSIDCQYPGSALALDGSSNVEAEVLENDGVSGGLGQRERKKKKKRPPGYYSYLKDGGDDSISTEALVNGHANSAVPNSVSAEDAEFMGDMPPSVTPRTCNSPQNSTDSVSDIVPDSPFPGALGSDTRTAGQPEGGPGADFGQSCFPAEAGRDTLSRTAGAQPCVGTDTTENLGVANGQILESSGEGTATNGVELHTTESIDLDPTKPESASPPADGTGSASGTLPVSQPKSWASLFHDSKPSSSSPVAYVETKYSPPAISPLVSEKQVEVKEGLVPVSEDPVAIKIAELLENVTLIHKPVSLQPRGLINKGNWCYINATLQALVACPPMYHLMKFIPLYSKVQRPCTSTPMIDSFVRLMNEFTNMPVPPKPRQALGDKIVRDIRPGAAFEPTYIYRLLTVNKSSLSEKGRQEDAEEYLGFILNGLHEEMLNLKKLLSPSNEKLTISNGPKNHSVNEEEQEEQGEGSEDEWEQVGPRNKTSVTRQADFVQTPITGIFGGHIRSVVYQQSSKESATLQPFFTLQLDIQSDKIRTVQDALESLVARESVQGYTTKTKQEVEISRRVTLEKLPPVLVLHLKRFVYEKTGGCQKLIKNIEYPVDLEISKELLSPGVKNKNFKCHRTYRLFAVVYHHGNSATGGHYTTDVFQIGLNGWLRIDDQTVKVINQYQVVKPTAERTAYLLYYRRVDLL
Method in brief: as §1

USP15 = biological target: T6, USP15 (UniProt Q9Y4E8)
T6 sequence (whole entry): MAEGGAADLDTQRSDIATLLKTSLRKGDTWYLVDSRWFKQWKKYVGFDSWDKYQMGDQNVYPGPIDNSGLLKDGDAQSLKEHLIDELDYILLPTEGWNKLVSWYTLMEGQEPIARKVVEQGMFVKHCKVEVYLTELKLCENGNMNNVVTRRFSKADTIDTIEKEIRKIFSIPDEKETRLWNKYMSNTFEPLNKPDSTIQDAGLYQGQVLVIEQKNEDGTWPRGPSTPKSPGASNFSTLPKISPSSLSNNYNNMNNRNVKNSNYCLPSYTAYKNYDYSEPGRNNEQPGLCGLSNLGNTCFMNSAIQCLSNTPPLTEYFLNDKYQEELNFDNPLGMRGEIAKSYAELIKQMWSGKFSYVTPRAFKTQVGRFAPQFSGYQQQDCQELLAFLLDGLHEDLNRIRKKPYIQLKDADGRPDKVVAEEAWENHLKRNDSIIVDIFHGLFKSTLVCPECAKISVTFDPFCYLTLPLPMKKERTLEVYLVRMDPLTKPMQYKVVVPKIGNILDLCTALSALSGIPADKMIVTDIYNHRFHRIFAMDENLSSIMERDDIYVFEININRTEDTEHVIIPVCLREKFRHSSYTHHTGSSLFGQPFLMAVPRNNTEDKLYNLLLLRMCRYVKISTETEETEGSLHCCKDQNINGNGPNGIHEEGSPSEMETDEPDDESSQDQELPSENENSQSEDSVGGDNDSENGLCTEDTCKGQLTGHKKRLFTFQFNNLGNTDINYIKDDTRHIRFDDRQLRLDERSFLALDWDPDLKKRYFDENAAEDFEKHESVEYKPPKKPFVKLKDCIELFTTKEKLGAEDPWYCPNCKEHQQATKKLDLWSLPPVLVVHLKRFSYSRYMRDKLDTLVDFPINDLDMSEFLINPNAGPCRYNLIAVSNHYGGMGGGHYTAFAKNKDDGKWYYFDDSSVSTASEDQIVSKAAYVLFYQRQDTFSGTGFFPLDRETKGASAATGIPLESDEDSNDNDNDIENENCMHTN
Method in brief: as §1

USP16 = USP16 (UniProt Q9Y5T5)
USP16, sequence (Q9Y5T5 whole entry, looked up): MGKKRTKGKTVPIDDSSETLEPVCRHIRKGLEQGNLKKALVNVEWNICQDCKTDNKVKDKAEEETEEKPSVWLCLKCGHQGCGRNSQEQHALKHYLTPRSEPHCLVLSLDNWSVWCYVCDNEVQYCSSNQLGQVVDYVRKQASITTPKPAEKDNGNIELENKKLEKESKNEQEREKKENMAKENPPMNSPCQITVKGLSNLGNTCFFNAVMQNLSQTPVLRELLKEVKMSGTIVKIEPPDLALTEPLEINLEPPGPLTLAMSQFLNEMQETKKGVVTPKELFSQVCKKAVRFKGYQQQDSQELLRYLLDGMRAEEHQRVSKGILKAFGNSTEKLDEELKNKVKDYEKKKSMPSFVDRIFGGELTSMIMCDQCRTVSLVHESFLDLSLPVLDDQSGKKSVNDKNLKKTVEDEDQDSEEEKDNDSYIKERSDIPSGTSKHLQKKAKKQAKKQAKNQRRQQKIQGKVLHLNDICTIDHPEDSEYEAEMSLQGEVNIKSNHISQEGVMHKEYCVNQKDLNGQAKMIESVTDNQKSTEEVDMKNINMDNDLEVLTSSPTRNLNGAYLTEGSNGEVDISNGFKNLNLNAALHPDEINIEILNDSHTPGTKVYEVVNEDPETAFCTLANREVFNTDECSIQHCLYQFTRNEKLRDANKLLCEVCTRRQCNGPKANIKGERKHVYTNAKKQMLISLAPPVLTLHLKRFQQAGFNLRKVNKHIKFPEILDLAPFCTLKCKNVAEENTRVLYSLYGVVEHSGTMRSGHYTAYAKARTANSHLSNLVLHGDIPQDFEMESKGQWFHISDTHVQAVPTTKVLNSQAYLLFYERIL
Method in brief: as §1

Measured: log2 ratio of Biotin-Ahx-Ub-VS probe labelling

CNC(=O)Cn1cc(NC(=O)CCl)cn1
inactive: OTUD6B -0.476 | OTUD7B -0.454 | PRPF8 1e-05 | PSMD7 -0.0882 | UCHL3 0.189 | UCHL5 -0.399 | USP10 -0.209 | USP15 -0.375 | USP16 -0.148
active: UCHL1 -1.59

Reference: the supplement of paper PMC11732987, “Enantioselective OTUD7B fragment discovery through chemoproteomics screening and high-throughput optimisation” (Communications Chemistry, 2025)
